This note sets out measurements from PubChem BioAssay.

Experiment [1] is described as follows: resazurin metabolic signal in HepG2 cells – cell-based, resazurin fluorescence, 24 h, PK04 Diversity Set, profiling panel (AID 1172). Further: test concentration not given here. The following applies: HepG2 viability, higher = more signal. Background: Alamar Blue is a resazurin reagent that responds to reducing activity.
Experiment [2] can be described thus: budding yeast growth changes without added modifier – OD600, strain BY4716, 24 h, basal condition, primary screen (AID 1173). The following applies: S. cerevisiae BY4716 growth, OD600, 24 h; higher = more signal, called active from +8 up or from −8 down.
The nature of experiment [3]: viability profiling in MM1S myeloma cells – cell-based, resazurin fluorescence, basal, 24 h, PK04 Diversity Set, profiling panel (AID 1174).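 Further: MM1S multiple myeloma cell line; test concentration not given here.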 The following applies: higher = more signal, called active from +8 up or from −8 down.
Experiment [4] concerns the target Dihydroorotate dehydrogenase (quinone), mitochondrial (Plasmodium falciparum (isolate 3D7)) (UniProt Q08210). Kind of experiment: inhibition of P. falciparum DHODH – biochemical, C-terminal His tag, absorbance 600 nm, primary screen (AID 1175).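 Further: recombinant parasite enzyme with a five histidine tag at its C terminus; test concentration not given here.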 As to conditions: PfDHODH enzyme, DCIP absorbance 600 nm; higher = more signal, called active from +8 up or from −8 down.

The nature of experiment [5]: inhibition of PAO1 biofilm formation – strain PAO1, LB-PBS medium, absorbance 600 nm, primary screen (AID 1176). Further: test concentration not given here. The following applies: P. aeruginosa PAO1 growth/biofilm, A600, 12 h; higher = more signal.
Experiment [6] can be described thus: growth modulation of vineyard yeast isolate – strain RM11-1a, OD600, basal, 24 h, primary screen (AID 1177).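 Further: cultures grown under basal conditions with no added stressor; test concentration not given here.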 As to conditions: S. cerevisiae RM11-1a growth, OD600, 24 h; higher = more signal, called active from +8 up or from −8 down.
Experiment [7] is described as follows: growth of efflux-deficient E. coli DRC39 – strain DRC39, OD650, 24 h, E. coli filamentation inducers, primary screen (AID 1178).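 Further: growth measured as culture turbidity by optical density at 650 nm; test concentration not given here.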 As to conditions: E. coli DRC39 acrAB, higher = more signal, called active from +8 up or from −8 down.
The nature of experiment [8]: growth of efflux-deficient E. coli DRC39 – strain DRC39, OD650, 48 h, E. coli filamentation inducers, primary screen (AID 1179).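 Further: screen aims at cell division blockers that make cells filament.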 The following applies: E. coli DRC39 delta-acrAB growth, higher = more signal, called active from +8 up or from −8 down.
Experiment [9] in a line: viability profiling in RPMI8226 myeloma cells – cell-based, resazurin fluorescence, basal, 24 h, PK04 Diversity Set, profiling panel (AID 1180).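 Further: RPMI8826 multiple myeloma cell line at 5000 cells per well; test concentration not given here.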 As to conditions: higher = more signal.
Experiment [10] has as its target E3 ubiquitin-protein ligase XIAP (Homo sapiens) (UniProt P98170). Kind of experiment: small molecules binding XIAP protein – biophysical, small-molecule microarray, fluorescence 635 nm, primary screen (AID 1181).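 Further: score merges 667 nm emission and signal to noise over triplicate slides.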 As to conditions: higher = more signal.

SMILES strings stand for the structures. Active and inactive are the calls of the source. Unless noted, how the calls were made is not given here.

Chain of E3 ubiquitin-protein ligase XIAP (Homo sapiens) (P98170 whole entry, looked up): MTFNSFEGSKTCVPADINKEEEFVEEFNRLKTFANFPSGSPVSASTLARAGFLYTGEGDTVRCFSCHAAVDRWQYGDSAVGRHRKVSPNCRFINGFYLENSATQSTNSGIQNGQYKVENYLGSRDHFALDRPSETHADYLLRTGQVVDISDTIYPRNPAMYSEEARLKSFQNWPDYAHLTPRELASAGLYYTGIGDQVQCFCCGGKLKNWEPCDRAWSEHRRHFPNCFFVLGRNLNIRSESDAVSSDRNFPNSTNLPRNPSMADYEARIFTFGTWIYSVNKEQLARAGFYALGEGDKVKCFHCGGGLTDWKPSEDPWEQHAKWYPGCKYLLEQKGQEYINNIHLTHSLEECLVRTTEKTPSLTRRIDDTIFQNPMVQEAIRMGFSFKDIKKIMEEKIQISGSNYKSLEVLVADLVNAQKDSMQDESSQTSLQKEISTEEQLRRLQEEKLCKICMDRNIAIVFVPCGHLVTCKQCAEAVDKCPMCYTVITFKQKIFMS
Chain of Dihydroorotate dehydrogenase (quinone), mitochondrial (Plasmodium falciparum (isolate 3D7)) (Q08210 whole entry, looked up): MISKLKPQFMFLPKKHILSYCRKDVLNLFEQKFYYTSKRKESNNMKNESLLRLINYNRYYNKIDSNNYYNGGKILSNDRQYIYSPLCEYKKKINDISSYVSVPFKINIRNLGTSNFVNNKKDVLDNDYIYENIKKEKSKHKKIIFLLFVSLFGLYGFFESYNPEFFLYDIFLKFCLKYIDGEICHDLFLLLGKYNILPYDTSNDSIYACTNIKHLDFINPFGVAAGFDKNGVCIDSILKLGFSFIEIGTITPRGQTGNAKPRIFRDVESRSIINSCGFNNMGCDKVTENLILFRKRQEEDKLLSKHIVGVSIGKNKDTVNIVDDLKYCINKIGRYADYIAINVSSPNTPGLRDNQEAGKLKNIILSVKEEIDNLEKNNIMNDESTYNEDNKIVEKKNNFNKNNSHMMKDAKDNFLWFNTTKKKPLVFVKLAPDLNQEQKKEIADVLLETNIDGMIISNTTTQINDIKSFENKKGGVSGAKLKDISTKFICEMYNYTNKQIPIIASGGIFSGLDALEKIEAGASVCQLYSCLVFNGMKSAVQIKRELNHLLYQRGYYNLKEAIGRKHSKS

Regarding `C[N+](C)(C)CCCC[C@@H]1NC(=O)[C@H]2C[C@@H](C(=O)NCCCCCCN)[C@@H](c3cccc(OCCO)c3)N2C1=O`, the z-score in experiment [1] was -2.69; in [2], -0.707 (inactive); in [3], 0.45 (inactive); in [5] it was 1.18 (inactive); in experiment [6] it was -0.0241 (inactive); in [7], -0.678 (inactive). Also, the z-score in experiment [8] is -1.35 (inactive); in experiment [9], 0.652. For the same compound, the composite z-score in [4] is -0.114 (inactive); in [10], 0.194.

Turning to `O=C1OCC=C[C@H]2OC34C=CCN(CCN5CCOCC5)C(=O)[C@H]3N(CCCCCO)C(=O)[C@@H]4[C@@H]12` (stereo not given in full), the z-score in [1] was -0.267; in experiment [2] it was -0.654 (inactive); in [3] it was -1.12 (inactive); in experiment [5], -0.525 (inactive); in [6], 0.105 (inactive); in [7] it was -1.18 (inactive). The z-score was -1.37 (inactive) in [8] and -0.82 in experiment [9]. The composite z-score is 0.31 (inactive) in experiment [4] and 0.11 in [10].

`COCCOC(=O)N1C(=O)[C@@]2(c3cc(C#CCCO)ccc31)[C@H](C(=O)NC[C@H](O)c1ccccc1)[C@H]1C(=O)O[C@H](c3ccccc3)[C@H](c3ccccc3)N1[C@@H]2c1ccccc1OCCO`: the z-score in experiment [1] was 0.446; in experiment [2], 0.446 (inactive); in [3] it was 0.0837 (inactive); in [5], 1.12 (inactive); in experiment [6], 1.88 (inactive); in [7], 0.136 (inactive). Moreover, the z-score in [8] is 0.259 (inactive); in experiment [9], -0.135. In addition, the composite z-score in [4] was 0.246 (inactive); in experiment [10] it was 0.0593.

Consider `COCCOC(=O)N1C(=O)[C@@]2(c3cc(C#CCC(C(=O)OC)C(=O)OC)ccc31)[C@H](c1ccc(OCCO)cc1)N1[C@H](c3ccccc3)[C@H](c3ccccc3)OC(=O)[C@H]1[C@@H]2C(N)=O`, for which the z-score in experiment [1] is 0.331; in [2], 1.87 (inactive); in experiment [3], -0.22 (inactive); in experiment [5], 2.32 (inactive); in experiment [6], 2.34 (inactive); in [7] it was -0.102 (inactive). The z-score in experiment [8] was -0.554 (inactive); in experiment [9], -0.112. The composite z-score in experiment [4] was -1.15 (inactive); in experiment [10], 0.049.

Turning to `NC(=O)[C@H]1[C@@H]2C(=O)O[C@@H](c3ccccc3)[C@@H](c3ccccc3)N2[C@@H](c2ccc(O)cc2)[C@]12C(=O)Nc1ccc(C#CC3(O)CCCCCC3)cc12`, the z-score is -0.518 in [1]; -0.475 (inactive) in [2]; 0.522 (inactive) in [3]; 0.738 (inactive) in experiment [5]; -0.323 (inactive) in experiment [6]; 0.249 (inactive) in experiment [7]. The results for the z-score in experiment [8] and in [9] were -0.815 (inactive) and 0.159, respectively. Further, the figures for the composite z-score in experiment [4] and in experiment [10] were -0.885 (inactive) and -0.102, respectively.

In the case of `CCCC=C(CCC)[C@@H](NS(=O)(=O)CC)c1ccccc1`, the z-score was 0.281 in [1]; 1.32 (inactive) in experiment [2]; -0.364 (inactive) in [3]; 0.302 (inactive) in [5]; 0.462 (inactive) in experiment [6]; -1.1 (inactive) in [7]. The z-score was -0.0887 (inactive) in experiment [8] and -0.745 in [9]. Moreover, the composite z-score in [4] is -0.317 (inactive); in experiment [10], 0.23.

`COCCCNC(=O)[C@]1(CCS(=O)(=O)c2ccccc2)N=C(c2ccc(OCCCO)cc2)O[C@@H]1c1ccccc1`: the z-score is 0.484 in experiment [1]; -0.324 (inactive) in [2]; 0.294 (inactive) in [3]; -0.0304 (inactive) in [5]; -0.588 (inactive) in experiment [6]; 0.604 (inactive) in experiment [7]. For the same compound, the values for the z-score in experiment [8] and in [9] were 0.607 (inactive) and -0.0847, respectively. In addition, the composite z-score was 0.888 (inactive) in experiment [4] and 0.209 in experiment [10].

For `C=CCC(OC(C)=O)[C@@H]1[C@@H](N(Cc2cccc3ccccc23)C(=O)Cc2ccc(F)cc2)c2cc(OCCCO)ccc2N1C(=O)Cc1ccc(OC)cc1` (stereo not given in full), the z-score in experiment [1] was 0.303; in experiment [2], -1.61 (inactive); in experiment [3], 0.738 (inactive); in experiment [5] it was -0.206 (inactive); in experiment [6], -1.16 (inactive); in [7], 0.248 (inactive). In addition, the z-score in experiment [8] is 0.927 (inactive); in experiment [9], 1.01. Further, the composite z-score in [4] is -0.83 (inactive); in experiment [10], -0.01.

For `COc1cc2c(cc1OC)CN(C(=O)[C@@H]1[C@H]3C(=O)O[C@H](c4ccccc4)[C@H](c4ccccc4)N3[C@H](c3ccc(OCCO)cc3)[C@@]13C(=O)Nc1ccc(C#CCCO)cc13)CC2`, the z-score was -0.0794 in experiment [1]; 0.66 (inactive) in [2]; 0.113 (inactive) in [3]; 2.75 (inactive) in [5]; 1.45 (inactive) in [6]; 0.592 (inactive) in [7]. Further, the z-score in experiment [8] was -0.13 (inactive); in experiment [9], 0.768. Also, the composite z-score is 1.66 (inactive) in [4] and -0.113 in experiment [10].

On to `CC(=O)NCCCC[C@@H]1NC(=O)[C@@H]2C[C@H](C(=O)NCCCC[N+](C)(C)C)[C@H](c3cccc(OCCO)c3)N2C1=O`, for which the z-score in experiment [1] is -0.44; in experiment [2], 1.41 (inactive); in [3], -1.56 (inactive); in experiment [5], 0.876 (inactive); in experiment [6] it was 0.954 (inactive); in [7] it was -0.0845 (inactive). For the same compound, the z-score in experiment [8] was -0.629 (inactive); in experiment [9], -0.803. For the same compound, the results for the composite z-score in experiment [4] and in experiment [10] were -22.3 (active) and 0.142, respectively.
